A word on the inhibition: it is the change of the read-out against control, counted positive when it falls.

Each structure is given as a SMILES string. Values without a mark were called inactive. The source made the active and inactive calls.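 The calls were made as follows, unless noted: active = mean inhibition above 46.5%, the solvent-only control mean plus 3 SD; inactive = the rest.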

The test system of test [1] is transactivating tegument protein VP16 (Human herpesvirus 1). As to the kind of experiment: compounds suppressing VP16-driven luciferase signal – cell-based, luminescence, single concentration, counter-screen for SRC2 inhibitor project (AID 652007; in the data active = inhibition above about 36%). To be noted: cell-based VP16 transactivation luciferase reporter, at 8.9 µM, stronger effect = higher value. In general terms: A counterscreen serves to expose hits that act by an unwanted route or on another target.

The target of test [2] is Nuclear receptor coactivator 2 (Homo sapiens) (UniProt Q15596). As to the kind of experiment: inhibition of GAL4-SRC2 driven luciferase expression – cell-based, luminescence, HEK293, triplicate, confirmation (AID 652008).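 Also: 0% = DMSO-treated cells and 100% = Gossypol at 36 µM.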 The following applies: HEK293 GAL4-SRC2 luciferase reporter, at 8.9 µM, stronger effect = higher value.
Sequence of Nuclear receptor coactivator 2 (Homo sapiens) (Q15596 whole entry, looked up, the tested form may be a part): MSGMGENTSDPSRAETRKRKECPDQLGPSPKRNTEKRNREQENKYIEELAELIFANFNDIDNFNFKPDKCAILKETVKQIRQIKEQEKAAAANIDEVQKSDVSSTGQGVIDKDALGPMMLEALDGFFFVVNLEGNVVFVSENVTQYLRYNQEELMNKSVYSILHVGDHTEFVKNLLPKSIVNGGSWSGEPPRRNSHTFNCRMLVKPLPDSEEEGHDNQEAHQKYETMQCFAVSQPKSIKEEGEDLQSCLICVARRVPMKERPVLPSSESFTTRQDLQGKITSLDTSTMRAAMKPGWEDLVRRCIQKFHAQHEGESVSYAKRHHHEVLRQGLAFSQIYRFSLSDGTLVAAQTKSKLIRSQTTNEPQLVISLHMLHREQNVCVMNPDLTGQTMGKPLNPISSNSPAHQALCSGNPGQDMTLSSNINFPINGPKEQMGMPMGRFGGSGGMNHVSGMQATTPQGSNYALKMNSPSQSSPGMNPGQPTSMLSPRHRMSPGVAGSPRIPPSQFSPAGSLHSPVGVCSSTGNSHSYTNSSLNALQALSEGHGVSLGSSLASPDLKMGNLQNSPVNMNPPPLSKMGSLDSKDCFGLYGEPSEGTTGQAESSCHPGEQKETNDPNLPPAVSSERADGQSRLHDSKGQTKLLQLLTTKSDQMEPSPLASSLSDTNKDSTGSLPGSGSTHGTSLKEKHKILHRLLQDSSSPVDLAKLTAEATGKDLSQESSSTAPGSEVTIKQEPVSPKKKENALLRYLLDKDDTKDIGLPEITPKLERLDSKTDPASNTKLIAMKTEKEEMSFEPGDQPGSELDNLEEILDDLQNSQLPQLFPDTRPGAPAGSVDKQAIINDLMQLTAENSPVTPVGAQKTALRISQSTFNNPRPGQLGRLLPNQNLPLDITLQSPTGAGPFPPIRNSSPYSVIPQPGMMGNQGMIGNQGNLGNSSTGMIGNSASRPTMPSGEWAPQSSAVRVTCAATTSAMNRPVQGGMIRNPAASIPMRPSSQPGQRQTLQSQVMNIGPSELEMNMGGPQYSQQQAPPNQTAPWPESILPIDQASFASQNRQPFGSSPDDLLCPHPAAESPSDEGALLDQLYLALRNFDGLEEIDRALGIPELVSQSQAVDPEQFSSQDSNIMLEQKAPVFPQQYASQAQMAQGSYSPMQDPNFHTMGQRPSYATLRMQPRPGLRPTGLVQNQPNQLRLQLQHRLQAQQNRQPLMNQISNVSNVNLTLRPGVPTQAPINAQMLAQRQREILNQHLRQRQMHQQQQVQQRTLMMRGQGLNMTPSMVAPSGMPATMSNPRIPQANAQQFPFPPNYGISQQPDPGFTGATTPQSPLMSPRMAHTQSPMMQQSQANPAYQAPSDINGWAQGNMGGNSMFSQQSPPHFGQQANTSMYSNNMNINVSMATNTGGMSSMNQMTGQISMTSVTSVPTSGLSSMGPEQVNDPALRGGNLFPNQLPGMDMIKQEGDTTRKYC

Turning to `CCCn1c(CC)nc([N+](=O)[O-])c1Sc1ccc(F)cc1`, the inhibition in test [1] was -3.5%; in test [2], 13.2%.
In the case of `Cc1ccc(CN2CCC(C(=O)Nc3ccc(Oc4cccnc4)cc3)CC2)cc1`, the results for the inhibition in test [1] and in test [2] were 7.59% and -0.58%, respectively.
With `CCOC(=O)CCSc1nc(C(C)(C)C)cc(C(F)(F)F)c1C#N`, the inhibition in test [1] was -14.2%; in test [2], -27.6%.
Turning to `CCOc1ccc2oc(C(=O)NCc3ccccc3CN3CCCC3)c(C)c2c1`, the inhibition in test [1] is -10.5%; in test [2], -12.9%.
Consider `CN1Cc2sc(NC(=S)NC(=O)c3ccccc3)c(C#N)c2CC1(C)C`, for which the inhibition in test [1] is 20.5%; in test [2], 58.2% (active).
As for `CN(C)CCCN(C(=O)CCOc1ccccc1)c1nc2c(F)cccc2s1`, the results for the inhibition in test [1] and in test [2] were -2.69% and 20.6%, respectively.
On to `NCCOc1ccc(C2CCCCC2)cc1`, for which the figures for the inhibition in test [1] and in test [2] were -53.7% and 23%, respectively.
As for `Cc1ccc(C)c(S(=O)(=O)N2CCN(C(=O)C3CCN(c4ncnc5sc(C)c(C)c45)CC3)CC2)c1`, the inhibition was 15.6% in test [1] and 38.6% in test [2].
Take `Cc1c(CCC(=O)O)c(=O)oc2cc3oc4c(c3cc12)CCCC4`: the inhibition is 49.3% (active) in test [1] and 69.2% (active) in test [2].
In the case of `CCOn1c(=O)c[n+]([O-])c2ccccc21`, the inhibition in test [1] was 9.21%; in test [2] it was -6.65%.
As to `C=CCc1c(C)nc(SC(C)C)[nH]c1=O`, the inhibition is 0.2% in test [1] and -25.4% in test [2].
The corresponding values for `O=C(Cn1ncc2c([nH]c3ccccc32)c1=O)NCCc1ccccc1` are 21.4% and 12.2%.
With `C=C1C(=O)[C@]23C[C@H]1CCC2[C@]1(C)CCC[C@@](C)(C(=O)O)C1C[C@@H]3O` (some centres not stated), the inhibition in test [1] is 4.96%; in test [2], 6.02%.
As for `CCN(CC)c1ccc(NC(=O)CCCCC(=O)Nc2ccc(N(CC)CC)cc2)cc1`, the inhibition in test [1] was 16.2%; in test [2] it was 48.3% (active).
As to `Cn1c(=N)n(CC(=O)c2ccc(F)cc2)c2ccccc21`, the inhibition in test [1] is -28.2%; in test [2] it was -22.8%.
On to `CC(=O)n1cc(N(C(=O)CCl)c2ccccc2)c2ccccc21`, for which the inhibition in test [1] was 51.8% (active); in test [2], 50.5% (active).
As to `Cc1nc(SCc2cccc(C(=O)O)c2)nc2c1CCCC2`, the inhibition was 4.6% in test [1] and 56.6% (active) in test [2].
As to `COCCN(C(=O)Cc1ccc(S(=O)(=O)N2CCOCC2)s1)c1c(N)n(CC(C)C)c(=O)[nH]c1=O`, the inhibition is 1.4% in test [1] and -13.1% in test [2].
On to `NC(=O)c1cc(C(=O)c2ccc(Cl)cc2Cl)c[nH]1`, for which the values for the inhibition in test [1] and in test [2] were -19.8% and 14.3%, respectively.
Turning to `Nc1ccc(C(=O)n2c3ccccc3c3ccccc32)cc1`, the inhibition in test [1] was 20.2%; in test [2] it was 17.5%.
As to `Cc1cc(-c2ccccc2)n(-c2cc(N/N=C/c3ccccc3O)ncn2)n1`, the values for the inhibition in test [1] and in test [2] were -0.63% and 51.5% (active), respectively.
Consider `CCc1ccc(CCNC(=O)OCCCN2CCC3(CCC(c4ccccc4)CC3)C2=O)cc1` (configuration not stated), for which the results for the inhibition in test [1] and in test [2] were 5.9% and 33.8%, respectively.
For `COC(=O)[C@]12C[C@H](CC(=O)N3CCCCC3)C(=O)N(Cc3ccco3)C1=C[C@H](C(C)C)O[C@@H]2C1CC1`, the inhibition in test [1] is -5.52%; in test [2], -14.3%.
Consider `c1nnc2c3c4c(sc3ncn12)CCC4`, for which the results for the inhibition in test [1] and in test [2] were 4.85% and 26.2%, respectively.
As for `O=[N+]([O-])c1ccc(Sc2nccn2Cc2ccccc2)c([N+](=O)[O-])c1`, the inhibition in test [1] is 4.42%; in test [2] it was 32.1%.
As to `CCC(C)(C(=O)NC1CCCCC1)N(Cc1cccs1)C(=O)CC1NC(=O)NC1=O` (configuration not stated), the figures for the inhibition in test [1] and in test [2] were -9.62% and -11.8%, respectively.
With `Cc1ccc2c(c1)N(C(=O)CCC(=O)NCCCN1CCN(C)CC1)CC(C)O2` (configuration not stated), the inhibition in test [1] was -11.4%; in test [2] it was -10.8%.
The corresponding values for `Nc1nonc1C(=O)NCCNCc1cc(Br)ccc1OCc1ccc(F)cc1` are 1.07% and 1.86%.
For `O=C(c1ccc(Cl)cc1)C(CN1CCCCC1)c1ccccc1` (configuration not stated), the inhibition in test [1] is 32.9%; in test [2], 57.8% (active).
The corresponding values for `CCN(CC)Cc1nc2c(c(=O)[nH]1)C(CC)(CC)Cc1ccccc1-2` are -14.9% and 6.86%.
The corresponding values for `CSc1nnc(NC(=O)c2nc(S(=O)(=O)Cc3ccc(C)cc3)ncc2Cl)s1` are 36.7% (active) and 55.7% (active).
With `C=C(C(=O)c1ccccc1)C(C)CC(=O)c1ccccc1` (configuration not stated), the inhibition was 11.5% in test [1] and 26.8% in test [2].
On to `COC(=O)c1nn(-c2ccc3c(c2)CCN3C(C)=O)cc1O`, for which the inhibition in test [1] was -21.8%; in test [2] it was 43.5%.
`COc1ccc2c(n1)Sc1nc3ccccc3nc1N2`: the inhibition in test [1] was -80.4%; in test [2] it was -87.5%.
Taken in the same sequence, the figures for `CCOC(=O)Cc1csc(N/N=C/c2ccc(C(F)(F)F)cc2)n1` were -7.46% and 44.6%.
Turning to `N#CCCN(C(=O)CCl)c1cccc(Cl)c1`, the inhibition was 28.7% in test [1] and 62.8% (active) in test [2].
On to `CCOC(=O)C1=CCN(S(=O)(=O)c2cccc(Cl)c2)C1c1ccc(Cl)c(Cl)c1` (configuration not stated), for which the results for the inhibition in test [1] and in test [2] were -7.88% and 7.77%, respectively.
Regarding `COc1ccccc1/C=C/C1(C(=O)NC2CCCC2)CC(=O)N1c1ccc(F)cc1` (configuration not stated), the values for the inhibition in test [1] and in test [2] were 19.7% and 49.2% (active), respectively.
Taken in the same sequence, the figures for `O=S1(=O)CCS(=O)(=O)C1c1ccccc1` were 15.8% and -3.12%.
With `COc1cccc2c1C(CO)N1C(C#N)C3CC(C(=O)O)C(C1C2)N3C` (configuration not stated), the inhibition in test [1] is 40.5% (active); in test [2], 66.1% (active).
Taken in the same sequence, the figures for `Cc1nc2cc(-c3ccccc3)nn2c(C)c1CCC(=O)NCc1ccco1` were -27.7% and 46.5% (active).
In the case of `Cc1nnc(NC(=O)c2nc(S(=O)(=O)Cc3ccccc3C)ncc2Cl)s1`, the inhibition was 42% (active) in test [1] and 49.7% (active) in test [2].
On to `O=C(O)c1cccc(CSc2nnc(COc3ccccc3)o2)c1`, for which the inhibition in test [1] is 15.7%; in test [2] it was 34.5%.
For `CC(C)CNC(=O)COC(=O)c1c2c(nc3ccccc13)CCC2`, the inhibition was 9.25% in test [1] and 11.4% in test [2].
For `Cc1ccc(/C=C2\SC(=S)N(CCCC(=O)Nc3ccccc3C(=O)O)C2=O)cc1`, the inhibition in test [1] is 40% (active); in test [2], 59.4% (active).
On to `O=S(=O)(c1ccc(Cl)cc1)N1CCCC1c1nc(-c2ccc(Cl)cc2)no1` (configuration not stated), for which the figures for the inhibition in test [1] and in test [2] were -5.4% and -14.7%, respectively.

The record behind these values is PubChem BioAssay.
